Here are results for one sequence from paper PMC7862700, “An all-to-all approach to the identification of sequence-specific readers for epigenetic DNA modifications on cytosine”.

Common to all, as to experiment: DAPPL (digital affinity profiling via proximity ligation, sequencing); 10 mM Tris-HCl pH 7.5, 50 mM NaCl, 1 mM DTT, 4% glycerol, room temperature, 30 min; GST-TFs on glutathione beads, 16-mer random dsDNA library, 0.1% formaldehyde crosslink after washing; high values mean tight binding
The target of assay [1] is T1, FLI1 (Homo sapiens, UniProt Q01543 1-452).
T1 sequence: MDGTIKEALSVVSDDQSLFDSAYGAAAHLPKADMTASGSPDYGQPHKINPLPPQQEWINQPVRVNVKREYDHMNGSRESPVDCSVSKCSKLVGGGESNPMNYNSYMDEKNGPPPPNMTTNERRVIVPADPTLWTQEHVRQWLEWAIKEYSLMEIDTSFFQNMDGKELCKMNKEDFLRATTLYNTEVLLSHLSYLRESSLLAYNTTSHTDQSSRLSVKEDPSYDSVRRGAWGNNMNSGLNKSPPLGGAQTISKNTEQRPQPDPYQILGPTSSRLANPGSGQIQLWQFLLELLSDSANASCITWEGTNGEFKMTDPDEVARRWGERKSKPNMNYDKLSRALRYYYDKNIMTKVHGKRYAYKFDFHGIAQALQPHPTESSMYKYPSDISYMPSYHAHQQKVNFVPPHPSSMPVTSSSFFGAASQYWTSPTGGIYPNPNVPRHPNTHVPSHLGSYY
As to conditions: protein: recombinant; tags: N-terminal GST; dsDNA, one strand shown. The gist of the method: (§1)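 Binding signal is given per hexamer as its read frequency for a factor divided by its frequency in the tag-only sample. GST-fused human transcription factors were expressed in yeast, captured on glutathione beads, barcoded with DNA and pooled with that sample, then incubated with 200 nmole of a 16-mer random double-stranded DNA library in Tris/NaCl/DTT/glycerol buffer for 30 min at room temperature. The pools were then washed, crosslinked, proximity-ligated, amplified by PCR and sequenced on an Illumina NextSeq500.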

Assay [2] concerns the target T2, ELK1 (Homo sapiens, UniProt P19419 1-428).
T2 sequence: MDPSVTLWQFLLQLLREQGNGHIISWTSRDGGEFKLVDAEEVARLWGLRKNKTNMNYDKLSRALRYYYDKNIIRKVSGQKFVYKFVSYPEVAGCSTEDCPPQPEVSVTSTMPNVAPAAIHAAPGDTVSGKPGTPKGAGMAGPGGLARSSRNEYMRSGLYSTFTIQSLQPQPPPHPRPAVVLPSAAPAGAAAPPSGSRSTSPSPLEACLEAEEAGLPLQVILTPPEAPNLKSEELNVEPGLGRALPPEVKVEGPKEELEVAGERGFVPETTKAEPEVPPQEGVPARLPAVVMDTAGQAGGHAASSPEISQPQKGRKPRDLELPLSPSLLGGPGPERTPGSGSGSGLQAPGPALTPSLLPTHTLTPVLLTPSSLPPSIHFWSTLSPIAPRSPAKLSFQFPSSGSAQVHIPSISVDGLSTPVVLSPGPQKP
To be noted: protein: recombinant; tags: N-terminal GST; dsDNA, one strand shown. The gist of the method:
as §1

The target in assay [3] is T3, GABPA (Homo sapiens, UniProt Q06546 1-454).
T3 sequence: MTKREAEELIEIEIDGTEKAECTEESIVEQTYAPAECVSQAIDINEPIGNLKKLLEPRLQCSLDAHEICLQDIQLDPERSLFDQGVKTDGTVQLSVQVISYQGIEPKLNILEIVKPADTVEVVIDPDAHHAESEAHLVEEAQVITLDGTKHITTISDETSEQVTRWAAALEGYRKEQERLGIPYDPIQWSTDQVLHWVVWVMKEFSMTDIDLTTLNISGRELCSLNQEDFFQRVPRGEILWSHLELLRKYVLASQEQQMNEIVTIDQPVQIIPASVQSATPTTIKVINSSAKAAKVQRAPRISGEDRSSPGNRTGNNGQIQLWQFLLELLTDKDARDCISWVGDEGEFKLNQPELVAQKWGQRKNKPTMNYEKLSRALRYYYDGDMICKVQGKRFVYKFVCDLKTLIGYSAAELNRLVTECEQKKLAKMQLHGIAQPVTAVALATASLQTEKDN
To be noted: protein: recombinant; tags: N-terminal GST; dsDNA, one strand shown. The gist of the method:
as §1

In assay [4] the target is T4, ERG (Homo sapiens, UniProt P11308 1-479).
T4 sequence: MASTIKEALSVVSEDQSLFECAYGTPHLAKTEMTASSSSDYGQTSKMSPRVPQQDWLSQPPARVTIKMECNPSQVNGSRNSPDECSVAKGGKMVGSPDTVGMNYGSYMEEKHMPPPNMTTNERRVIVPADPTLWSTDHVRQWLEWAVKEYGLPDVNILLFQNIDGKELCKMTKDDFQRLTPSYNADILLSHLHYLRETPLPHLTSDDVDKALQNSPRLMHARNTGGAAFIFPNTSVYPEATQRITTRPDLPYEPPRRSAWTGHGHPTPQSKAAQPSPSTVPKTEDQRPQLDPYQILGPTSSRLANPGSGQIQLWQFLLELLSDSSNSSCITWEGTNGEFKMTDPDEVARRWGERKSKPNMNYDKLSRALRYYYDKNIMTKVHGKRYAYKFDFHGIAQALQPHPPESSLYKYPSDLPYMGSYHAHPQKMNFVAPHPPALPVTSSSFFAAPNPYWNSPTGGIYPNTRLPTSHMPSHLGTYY
To be noted: protein: recombinant; tags: N-terminal GST; dsDNA, one strand shown. The gist of the method:
as §1

The target of assay [5] is ELF1 (Homo sapiens, UniProt P32519 1-619). To be noted: protein: recombinant; tags: N-terminal GST; dsDNA, one strand shown. The procedure, abridged: as §1
Sequence of ELF1 (P32519 whole entry): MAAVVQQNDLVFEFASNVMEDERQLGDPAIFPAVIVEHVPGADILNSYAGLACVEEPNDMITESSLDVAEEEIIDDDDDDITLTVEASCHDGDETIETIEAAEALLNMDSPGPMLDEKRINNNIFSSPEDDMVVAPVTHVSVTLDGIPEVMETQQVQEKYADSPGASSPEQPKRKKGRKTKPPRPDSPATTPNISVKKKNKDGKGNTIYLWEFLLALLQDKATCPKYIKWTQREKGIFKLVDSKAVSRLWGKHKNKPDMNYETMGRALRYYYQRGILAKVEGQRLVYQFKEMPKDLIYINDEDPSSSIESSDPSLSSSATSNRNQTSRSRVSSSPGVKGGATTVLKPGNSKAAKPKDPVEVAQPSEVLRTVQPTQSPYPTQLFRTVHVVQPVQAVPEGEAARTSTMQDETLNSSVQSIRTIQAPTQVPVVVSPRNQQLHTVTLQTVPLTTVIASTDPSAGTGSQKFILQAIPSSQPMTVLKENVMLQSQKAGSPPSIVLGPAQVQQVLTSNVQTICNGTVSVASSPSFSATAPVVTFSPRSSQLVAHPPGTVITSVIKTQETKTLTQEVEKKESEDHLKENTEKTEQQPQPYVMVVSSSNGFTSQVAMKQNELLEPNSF
Assay [6] addresses T5, EHF (Homo sapiens, UniProt Q9NZC4 1-300).
T5 sequence: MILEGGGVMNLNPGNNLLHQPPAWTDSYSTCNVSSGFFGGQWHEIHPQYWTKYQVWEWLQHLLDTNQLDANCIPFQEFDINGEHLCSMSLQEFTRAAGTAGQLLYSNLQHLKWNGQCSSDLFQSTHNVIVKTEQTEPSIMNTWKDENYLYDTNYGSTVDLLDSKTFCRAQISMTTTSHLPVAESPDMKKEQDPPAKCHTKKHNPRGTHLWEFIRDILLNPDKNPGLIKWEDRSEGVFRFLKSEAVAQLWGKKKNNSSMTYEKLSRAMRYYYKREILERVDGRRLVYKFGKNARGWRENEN
As to conditions: protein: recombinant; tags: N-terminal GST; dsDNA, one strand shown. The gist of the method: as §1

Assay [7] deals with SPI1 (Homo sapiens, UniProt P17947 1-270). To be noted: protein: recombinant; tags: N-terminal GST; dsDNA, one strand shown. The gist of the method: as §1
The target of assay [8] is SPIB (Homo sapiens, UniProt Q01892 1-262). To be noted: protein: recombinant; tags: N-terminal GST; dsDNA, one strand shown. The procedure, abridged:
as §1

Assay [9] addresses T6, ELK3 (Homo sapiens, UniProt P41970 1-407).
T6 sequence: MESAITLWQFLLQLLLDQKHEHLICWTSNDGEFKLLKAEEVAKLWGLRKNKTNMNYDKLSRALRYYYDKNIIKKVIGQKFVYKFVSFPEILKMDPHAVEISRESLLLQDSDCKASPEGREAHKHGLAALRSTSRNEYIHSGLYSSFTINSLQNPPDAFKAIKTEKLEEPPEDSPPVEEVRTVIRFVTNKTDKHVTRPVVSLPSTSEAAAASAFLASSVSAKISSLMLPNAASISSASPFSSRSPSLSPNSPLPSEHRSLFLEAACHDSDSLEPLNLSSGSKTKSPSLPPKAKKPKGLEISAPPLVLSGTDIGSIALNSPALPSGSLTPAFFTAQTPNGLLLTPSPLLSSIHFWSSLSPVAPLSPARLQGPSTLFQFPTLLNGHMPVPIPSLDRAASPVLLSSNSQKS
To be noted: protein: recombinant; tags: N-terminal GST; dsDNA, one strand shown. The procedure, abridged: as §1

The target of assay [10] is T7, FEV (Homo sapiens, UniProt Q99581 1-238).
T7 sequence: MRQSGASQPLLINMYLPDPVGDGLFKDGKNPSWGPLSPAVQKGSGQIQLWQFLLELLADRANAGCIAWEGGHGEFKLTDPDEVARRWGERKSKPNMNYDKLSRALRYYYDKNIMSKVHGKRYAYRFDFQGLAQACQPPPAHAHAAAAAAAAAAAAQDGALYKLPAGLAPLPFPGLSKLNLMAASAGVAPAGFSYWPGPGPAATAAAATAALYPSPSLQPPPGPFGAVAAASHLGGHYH
To be noted: protein: recombinant; tags: N-terminal GST; dsDNA, one strand shown. The procedure, abridged:
as §1

For assay [11], the target named is ETV5 (Homo sapiens, UniProt P41161 1-510). As to conditions: protein: recombinant; tags: N-terminal GST; dsDNA, one strand shown. The gist of the method:
as §1

In assay [12] the target is HSF1 (Homo sapiens, UniProt Q00613 1-529). To be noted: protein: recombinant; tags: N-terminal GST; chain copies: 3; dsDNA, one strand shown. The procedure, abridged: as §1
Sequence of HSF1 (Q00613 whole entry): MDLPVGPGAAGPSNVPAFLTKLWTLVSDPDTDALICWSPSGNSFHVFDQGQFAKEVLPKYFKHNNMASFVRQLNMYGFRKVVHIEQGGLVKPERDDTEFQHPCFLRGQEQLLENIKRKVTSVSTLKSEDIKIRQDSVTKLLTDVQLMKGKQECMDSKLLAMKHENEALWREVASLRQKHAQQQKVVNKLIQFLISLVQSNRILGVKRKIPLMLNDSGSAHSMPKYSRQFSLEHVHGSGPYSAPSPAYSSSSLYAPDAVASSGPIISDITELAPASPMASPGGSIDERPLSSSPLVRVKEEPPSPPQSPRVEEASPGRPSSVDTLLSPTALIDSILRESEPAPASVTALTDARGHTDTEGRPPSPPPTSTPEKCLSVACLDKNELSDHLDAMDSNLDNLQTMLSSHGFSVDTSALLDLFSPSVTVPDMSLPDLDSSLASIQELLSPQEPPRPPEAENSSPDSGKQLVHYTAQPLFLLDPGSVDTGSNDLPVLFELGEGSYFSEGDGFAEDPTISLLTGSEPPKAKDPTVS
The target of assay [13] is T8, SPIC (Homo sapiens, UniProt Q8N5J4 1-248).
T8 sequence: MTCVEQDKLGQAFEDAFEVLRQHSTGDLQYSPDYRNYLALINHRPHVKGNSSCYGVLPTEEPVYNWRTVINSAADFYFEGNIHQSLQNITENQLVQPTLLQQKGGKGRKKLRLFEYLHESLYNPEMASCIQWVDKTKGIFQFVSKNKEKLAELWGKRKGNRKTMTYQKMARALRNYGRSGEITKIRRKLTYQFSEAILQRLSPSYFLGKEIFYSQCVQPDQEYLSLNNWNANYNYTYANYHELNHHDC
To be noted: protein: recombinant; tags: N-terminal GST; dsDNA, one strand shown. The procedure, abridged: as §1

In assay [14] the target is ELF4 (Homo sapiens, UniProt Q99607 1-663). As to conditions: protein: recombinant; tags: N-terminal GST; dsDNA, one strand shown. The gist of the method: as §1
Sequence of ELF4 (Q99607 whole entry): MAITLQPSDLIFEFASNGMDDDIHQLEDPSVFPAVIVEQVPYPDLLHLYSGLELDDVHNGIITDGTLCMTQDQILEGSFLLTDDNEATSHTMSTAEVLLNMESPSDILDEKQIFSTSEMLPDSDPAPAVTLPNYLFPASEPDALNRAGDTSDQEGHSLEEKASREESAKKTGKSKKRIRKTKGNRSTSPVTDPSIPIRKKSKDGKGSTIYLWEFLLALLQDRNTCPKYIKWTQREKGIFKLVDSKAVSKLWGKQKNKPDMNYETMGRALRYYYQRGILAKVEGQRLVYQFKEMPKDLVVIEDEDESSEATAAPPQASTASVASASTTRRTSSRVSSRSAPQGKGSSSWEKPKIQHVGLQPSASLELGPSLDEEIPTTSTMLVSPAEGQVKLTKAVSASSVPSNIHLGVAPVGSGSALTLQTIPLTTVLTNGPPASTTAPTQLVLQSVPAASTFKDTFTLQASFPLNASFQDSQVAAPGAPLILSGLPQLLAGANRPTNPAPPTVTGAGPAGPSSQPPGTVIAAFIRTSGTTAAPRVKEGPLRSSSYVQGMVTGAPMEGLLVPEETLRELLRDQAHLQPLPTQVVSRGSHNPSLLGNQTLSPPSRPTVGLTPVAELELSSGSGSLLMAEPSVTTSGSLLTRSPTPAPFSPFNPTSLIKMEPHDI
Assay [15] addresses T9, ELK4 (Homo sapiens, UniProt P28324-2 1-405).
T9 sequence: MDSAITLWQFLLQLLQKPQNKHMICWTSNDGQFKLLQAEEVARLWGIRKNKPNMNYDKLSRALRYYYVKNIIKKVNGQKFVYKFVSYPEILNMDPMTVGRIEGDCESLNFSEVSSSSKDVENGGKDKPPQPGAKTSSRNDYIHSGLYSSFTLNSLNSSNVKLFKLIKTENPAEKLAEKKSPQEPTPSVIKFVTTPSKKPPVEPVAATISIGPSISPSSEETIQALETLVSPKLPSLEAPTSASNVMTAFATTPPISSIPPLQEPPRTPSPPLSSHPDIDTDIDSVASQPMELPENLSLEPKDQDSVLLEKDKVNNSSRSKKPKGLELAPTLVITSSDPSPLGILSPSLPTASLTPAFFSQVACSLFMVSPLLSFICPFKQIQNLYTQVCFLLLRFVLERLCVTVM
To be noted: protein: recombinant; tags: N-terminal GST; dsDNA, one strand shown. The gist of the method: as §1

The target in assay [16] is T10, ETV2 (Homo sapiens, UniProt O00321 1-342).
T10 sequence: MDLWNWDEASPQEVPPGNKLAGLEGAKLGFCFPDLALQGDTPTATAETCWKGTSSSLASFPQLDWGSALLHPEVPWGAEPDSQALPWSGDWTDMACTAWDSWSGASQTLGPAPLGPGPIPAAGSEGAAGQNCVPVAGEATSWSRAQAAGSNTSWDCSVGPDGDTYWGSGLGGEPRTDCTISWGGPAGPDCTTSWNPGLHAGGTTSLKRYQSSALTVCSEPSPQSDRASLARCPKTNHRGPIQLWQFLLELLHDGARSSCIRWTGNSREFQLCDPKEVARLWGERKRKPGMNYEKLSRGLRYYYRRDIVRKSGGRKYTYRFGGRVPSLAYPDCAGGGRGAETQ
As to conditions: protein: recombinant; tags: N-terminal GST; dsDNA, one strand shown. The gist of the method: as §1

Assay [17] concerns the target T11, ELF3 (Homo sapiens, UniProt P78545 1-371).
T11 sequence: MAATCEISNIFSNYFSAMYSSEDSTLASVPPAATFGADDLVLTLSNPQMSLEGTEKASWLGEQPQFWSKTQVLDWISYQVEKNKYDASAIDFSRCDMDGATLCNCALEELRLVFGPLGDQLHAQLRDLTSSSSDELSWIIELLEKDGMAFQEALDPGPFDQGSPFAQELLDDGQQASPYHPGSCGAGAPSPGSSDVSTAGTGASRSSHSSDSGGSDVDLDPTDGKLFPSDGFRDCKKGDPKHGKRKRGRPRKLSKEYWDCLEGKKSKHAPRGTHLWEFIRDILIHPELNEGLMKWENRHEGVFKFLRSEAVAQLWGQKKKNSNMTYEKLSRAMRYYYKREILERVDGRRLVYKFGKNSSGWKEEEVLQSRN
To be noted: protein: recombinant; tags: N-terminal GST; dsDNA, one strand shown. The procedure, abridged:
as §1

Assay [18] deals with CRX (Homo sapiens, UniProt O43186 1-299). As to conditions: protein: recombinant; tags: N-terminal GST; dsDNA, one strand shown. The procedure, abridged: as §1
Sequence of CRX (O43186 whole entry): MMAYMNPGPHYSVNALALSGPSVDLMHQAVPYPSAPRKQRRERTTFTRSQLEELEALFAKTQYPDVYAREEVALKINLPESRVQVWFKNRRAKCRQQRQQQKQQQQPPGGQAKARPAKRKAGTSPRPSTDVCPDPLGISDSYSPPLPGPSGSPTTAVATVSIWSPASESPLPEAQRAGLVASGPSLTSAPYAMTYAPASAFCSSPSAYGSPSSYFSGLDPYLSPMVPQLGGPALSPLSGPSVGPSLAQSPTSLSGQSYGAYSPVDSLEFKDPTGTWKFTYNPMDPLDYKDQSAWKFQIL
Assay [19] has as its target ETV1 (Homo sapiens, UniProt P50549 1-477). As to conditions: protein: recombinant; tags: N-terminal GST; dsDNA, one strand shown. The procedure, abridged: as §1

Sequence of ETV1 (P50549 whole entry): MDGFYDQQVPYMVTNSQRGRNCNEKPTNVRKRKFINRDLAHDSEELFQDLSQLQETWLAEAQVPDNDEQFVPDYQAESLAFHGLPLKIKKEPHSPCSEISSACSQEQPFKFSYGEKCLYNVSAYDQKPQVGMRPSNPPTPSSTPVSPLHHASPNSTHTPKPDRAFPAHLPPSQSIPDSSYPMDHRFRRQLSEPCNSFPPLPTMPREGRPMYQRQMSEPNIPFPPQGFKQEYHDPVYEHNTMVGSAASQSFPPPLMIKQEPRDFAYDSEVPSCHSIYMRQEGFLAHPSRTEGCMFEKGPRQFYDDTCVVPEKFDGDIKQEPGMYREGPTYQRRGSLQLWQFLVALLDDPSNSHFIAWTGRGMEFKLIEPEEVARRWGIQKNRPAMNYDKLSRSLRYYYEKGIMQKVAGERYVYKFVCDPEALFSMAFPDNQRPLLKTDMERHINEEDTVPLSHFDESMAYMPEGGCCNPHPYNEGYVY
Sequence of SPIB (Q01892 whole entry): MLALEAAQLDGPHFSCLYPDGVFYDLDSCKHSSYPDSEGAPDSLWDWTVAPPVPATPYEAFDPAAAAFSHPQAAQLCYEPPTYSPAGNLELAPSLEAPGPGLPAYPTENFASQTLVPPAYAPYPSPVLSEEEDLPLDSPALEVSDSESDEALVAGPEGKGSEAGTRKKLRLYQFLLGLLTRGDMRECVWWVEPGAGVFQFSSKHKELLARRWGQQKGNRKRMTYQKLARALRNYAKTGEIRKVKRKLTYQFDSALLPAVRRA
Sequence of ETV5 (P41161 whole entry): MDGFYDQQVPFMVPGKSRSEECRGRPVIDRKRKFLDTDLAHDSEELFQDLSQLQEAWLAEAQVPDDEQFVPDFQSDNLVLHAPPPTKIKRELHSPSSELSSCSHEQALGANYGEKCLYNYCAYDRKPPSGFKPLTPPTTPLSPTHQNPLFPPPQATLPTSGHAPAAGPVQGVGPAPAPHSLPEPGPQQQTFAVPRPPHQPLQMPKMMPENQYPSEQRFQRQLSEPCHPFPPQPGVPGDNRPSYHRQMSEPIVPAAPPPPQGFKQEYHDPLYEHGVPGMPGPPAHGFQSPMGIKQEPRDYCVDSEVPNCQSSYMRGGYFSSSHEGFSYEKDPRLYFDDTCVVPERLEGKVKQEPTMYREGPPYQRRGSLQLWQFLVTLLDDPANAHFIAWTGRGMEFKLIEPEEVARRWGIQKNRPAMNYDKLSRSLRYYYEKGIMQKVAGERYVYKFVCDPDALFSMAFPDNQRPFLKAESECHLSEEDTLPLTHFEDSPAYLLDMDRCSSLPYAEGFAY

In the case of GTTACT, the binding signal in assay [1] was 1.25 fold enrichment (6-mer frequency, TF over GST control); in assay [2] it was 1.28 fold enrichment (6-mer frequency, TF over GST control); in [3], 1.13 fold enrichment (6-mer frequency, TF over GST control); in assay [4], 1.33 fold enrichment (6-mer frequency, TF over GST control); in [5] it was 1.22 fold enrichment (6-mer frequency, TF over GST control); in [6], 1.37 fold enrichment (6-mer frequency, TF over GST control). The binding signal is 1.3 fold enrichment (6-mer frequency, TF over GST control) in assay [7]; 1.23 fold enrichment (6-mer frequency, TF over GST control) in assay [8]; 1.31 fold enrichment (6-mer frequency, TF over GST control) in [9]; 1.17 fold enrichment (6-mer frequency, TF over GST control) in assay [10]; 1.28 fold enrichment (6-mer frequency, TF over GST control) in assay [11]; 1.03 fold enrichment (6-mer frequency, TF over GST control) in [12]. Besides, the binding signal in assay [13] is 1.31 fold enrichment (6-mer frequency, TF over GST control); in assay [14] it was 1.18 fold enrichment (6-mer frequency, TF over GST control); in assay [15] it was 1.09 fold enrichment (6-mer frequency, TF over GST control); in assay [16], 1.19 fold enrichment (6-mer frequency, TF over GST control); in [17], 1.4 fold enrichment (6-mer frequency, TF over GST control); in assay [18], 1.03 fold enrichment (6-mer frequency, TF over GST control). In assay [19], the binding signal is 1.17 fold enrichment (6-mer frequency, TF over GST control).
